# Source: the supplement of paper PMC4022240
# ± gives the standard deviation.
# T1: HaloTag-ATRX ADD domain (163-292)
# T1 chain: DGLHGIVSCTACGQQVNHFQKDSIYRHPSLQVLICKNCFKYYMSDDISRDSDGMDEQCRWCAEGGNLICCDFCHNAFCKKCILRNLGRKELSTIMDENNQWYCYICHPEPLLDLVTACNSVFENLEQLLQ
# B1: H2A 11-23 R A K A K T R S S R A G L (peptide)
# chain: RAKAKTRSSRAGL
# B2: H2B 1-13 P E P A K Sph A P A P K K G (peptide)
# chain: PEPAKSAPAPKKG
# B3: H2B 1-13 P E P A Kac Sph A P A P Kac K G (peptide)
# chain: PEPAKSAPAPKKG
# B4: H2B 7-19 A P A P Kac Kac G Sph Kac K A V T (peptide)
# chain: APAPKKGSKKAVT
# B5: H2B 7-19 A P A P K K G S K K A V T (peptide)
# chain: APAPKKGSKKAVT
# Key:
# Test in all cases: peptide microarray binding signal (635 nm), min-max normalized on array (fraction of array maximum); higher = stronger binding
# [1] = target: T1, HaloTag-ATRX ADD domain (163-292)
# Method: (§1)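 Histone 13-mer peptides were synthesized as cellulose conjugates with a C-terminal 20-atom PEG linker and printed in triplicate on nitrocellulose. The sequence given is the unmodified backbone; PTMs (Kme1/2/3, Kac, Sph/Tph, Rme/Rme2a/Rme2s, Rcit) are listed in the label and the 'peptide modifications' condition. Slides were probed at 4 °C for 1 h with biotin-labelled (HQ)5-HaloTag reader fusions (ATRX-ADD, ING2-PHD) then streptavidin-Alexa647, or with rabbit histone antibodies then anti-rabbit Alexa647. The mean 635 nm signal of the triplicate spots was scaled 0-1 between the lowest and highest values on each array.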
# [2] = target: HaloTag-ING2 PHD (mouse Ing2 200-280)
# Method: as §1
# [3] = target: anti-H3K4me3 antibody ab8580
# Method: as §1
# [4] = target: anti-H3K9me3 antibody ab8898
# Method: as §1
# [5] = peptide region: H2A 11-23, binder concentration: 1:2,000 dilution
# [6] = peptide region: H2A 11-23, binder concentration: 1:10,000 dilution
# [7] = peptide region: H2B 1-13, peptide modifications: H2BS6ph, binder concentration: 1:2,000 dilution
# [8] = peptide region: H2B 1-13, peptide modifications: H2BS6ph, binder concentration: 1:10,000 dilution
# [9] = peptide region: H2B 1-13, peptide modifications: H2BK5ac H2BS6ph H2BK11ac, binder concentration: 1:2,000 dilution
# [10] = peptide region: H2B 1-13, peptide modifications: H2BK5ac H2BS6ph H2BK11ac, binder concentration: 1:10,000 dilution
# [11] = peptide region: H2B 7-19, peptide modifications: H2BK11ac H2BK12ac H2BS14ph H2BK15ac, binder concentration: 1:2,000 dilution
# [12] = peptide region: H2B 7-19, peptide modifications: H2BK11ac H2BK12ac H2BS14ph H2BK15ac, binder concentration: 1:10,000 dilution
# [13] = peptide region: H2B 7-19, binder concentration: 1:2,000 dilution
# [14] = peptide region: H2B 7-19, binder concentration: 1:10,000 dilution
binder,measurement,setting,value
B1,peptide microarray binding signal,"[1]; peptide region: H2A 11-23, binder concentration: 50 nM",0.00404 ± 4.2e-05
same,peptide microarray binding signal,"[1]; peptide region: H2A 11-23, binder concentration: 500 nM",0.00457 ± 5.4e-05
same,peptide microarray binding signal,"[2]; peptide region: H2A 11-23, binder concentration: 10 nM",0.003462 ± 3.2e-05
same,peptide microarray binding signal,"[2]; peptide region: H2A 11-23, binder concentration: 100 nM",0.00581 ± 0.00028
same,peptide microarray binding signal,[3]; [5],0.00125 ± 0.0004
same,peptide microarray binding signal,[3]; [6],0.000571
same,peptide microarray binding signal,[4]; [5],0.000257 ± 2.7e-06
same,peptide microarray binding signal,[4]; [6],0.000692 ± 7.3e-06
B2,peptide microarray binding signal,"[1]; peptide region: H2B 1-13, peptide modifications: H2BS6ph, binder concentration: 50 nM",0.00342 ± 3.7e-05
same,peptide microarray binding signal,"[1]; peptide region: H2B 1-13, peptide modifications: H2BS6ph, binder concentration: 500 nM",0.00543 ± 0.00012
same,peptide microarray binding signal,"[2]; peptide region: H2B 1-13, peptide modifications: H2BS6ph, binder concentration: 10 nM",0.00346 ± 0.00017
same,peptide microarray binding signal,"[2]; peptide region: H2B 1-13, peptide modifications: H2BS6ph, binder concentration: 100 nM",0.00425 ± 0.00022
same,peptide microarray binding signal,[3]; [7],0.00245 ± 6.6e-05
same,peptide microarray binding signal,[3]; [8],0.000799 ± 8.3e-06
same,peptide microarray binding signal,[4]; [7],0.00068 ± 1e-05
same,peptide microarray binding signal,[4]; [8],0.000923 ± 9.6e-06
B3,peptide microarray binding signal,"[1]; peptide region: H2B 1-13, peptide modifications: H2BK5ac H2BS6ph H2BK11ac, binder concentration: 50 nM",0.0021 ± 2.5e-05
same,peptide microarray binding signal,"[1]; peptide region: H2B 1-13, peptide modifications: H2BK5ac H2BS6ph H2BK11ac, binder concentration: 500 nM",0.00276 ± 5.8e-05
same,peptide microarray binding signal,"[2]; peptide region: H2B 1-13, peptide modifications: H2BK5ac H2BS6ph H2BK11ac, binder concentration: 10 nM",0.00603 ± 0.00058
same,peptide microarray binding signal,"[2]; peptide region: H2B 1-13, peptide modifications: H2BK5ac H2BS6ph H2BK11ac, binder concentration: 100 nM",0.00206 ± 5.4e-05
same,peptide microarray binding signal,[3]; [9],0.00364 ± 0.00027
same,peptide microarray binding signal,[3]; [10],0.00131 ± 3.4e-05
same,peptide microarray binding signal,[4]; [9],0.00131 ± 4.4e-05
same,peptide microarray binding signal,[4]; [10],0.00185 ± 8e-05
B4,peptide microarray binding signal,"[1]; peptide region: H2B 7-19, peptide modifications: H2BK11ac H2BK12ac H2BS14ph H2BK15ac, binder concentration: 50 nM",0.001661 ± 1.4e-05
same,peptide microarray binding signal,"[1]; peptide region: H2B 7-19, peptide modifications: H2BK11ac H2BK12ac H2BS14ph H2BK15ac, binder concentration: 500 nM",0.00238 ± 7.1e-05
same,peptide microarray binding signal,"[2]; peptide region: H2B 7-19, peptide modifications: H2BK11ac H2BK12ac H2BS14ph H2BK15ac, binder concentration: 10 nM",0.002447 ± 1.4e-05
same,peptide microarray binding signal,"[2]; peptide region: H2B 7-19, peptide modifications: H2BK11ac H2BK12ac H2BS14ph H2BK15ac, binder concentration: 100 nM",0.000709
same,peptide microarray binding signal,[3]; [11],0.000774 ± 0.00015
same,peptide microarray binding signal,[3]; [12],0.000685 ± 7.2e-06
same,peptide microarray binding signal,[4]; [11],0.000242 ± 2.5e-06
same,peptide microarray binding signal,[4]; [12],0.000461
B5,peptide microarray binding signal,"[1]; peptide region: H2B 7-19, binder concentration: 50 nM",0.002382 ± 1.1e-05
same,peptide microarray binding signal,"[1]; peptide region: H2B 7-19, binder concentration: 500 nM",0.00743 ± 0.0029
same,peptide microarray binding signal,"[2]; peptide region: H2B 7-19, binder concentration: 10 nM",0.00328 ± 6.2e-05
same,peptide microarray binding signal,"[2]; peptide region: H2B 7-19, binder concentration: 100 nM",0.00283 ± 4.6e-05
same,peptide microarray binding signal,[3]; [13],0.0043 ± 0.0018
same,peptide microarray binding signal,[3]; [14],0.00114 ± 1.2e-05
same,peptide microarray binding signal,[4]; [13],0.00116 ± 9.9e-05
same,peptide microarray binding signal,[4]; [14],0.001211 ± 1.2e-05
